This is a sample that favours compounds with a hit; in the whole collection about 2.5% have one here.
MEKK2 mut-MEK5: signal of MEK5 binding to mutant human MEKK2 PB1 domain | bead flow cytometry, Alexa488-MEK5 binding to MEKK2 mutant | percent response, % at 10 µM | 290,000 compounds, 0.35% hits | AID 1530; in the data active = percent response above about 24%, passing the limit was not always enough
MEKK2 WT-MEK5: raises or lowers MEK5 binding to wildtype human MEKK2 PB1 domain. bead flow cytometry, Alexa488-MEK5 binding to MEKK2 WT; actives lie on both sides. binding response (% of control), % at 10 µM. 290,000 compounds, 1.1% hits. AID 1531; in the data active = binding response below about 67% or above about 130%
UBC13 polyUb: blocks human UBC13 polyubiquitin chain formation; 330,000 compounds, 0.47% hits; AID 485273; inhibition, % at 20 µM; TR-FRET; P61088; in the data active = inhibition above about 45%, passing the limit was not always enough
Target sequence (P61088 whole entry, looked up): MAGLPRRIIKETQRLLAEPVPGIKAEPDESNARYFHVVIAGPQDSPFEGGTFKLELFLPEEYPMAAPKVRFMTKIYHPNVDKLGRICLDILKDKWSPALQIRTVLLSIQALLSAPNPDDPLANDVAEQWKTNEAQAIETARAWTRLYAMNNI
Rce1 inh: inhibitors of yeast Ras-converting enzyme; AID 2563; calls only; Q03530; yeast membranes, quenched prenylated peptide cleavage fluorescence; 290,000 compounds, 0.27% hits;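 active = fall in fluorescence gain of 50% or more versus controls, with final raw signal at or below 3038400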
Target sequence (Q03530 whole entry, looked up): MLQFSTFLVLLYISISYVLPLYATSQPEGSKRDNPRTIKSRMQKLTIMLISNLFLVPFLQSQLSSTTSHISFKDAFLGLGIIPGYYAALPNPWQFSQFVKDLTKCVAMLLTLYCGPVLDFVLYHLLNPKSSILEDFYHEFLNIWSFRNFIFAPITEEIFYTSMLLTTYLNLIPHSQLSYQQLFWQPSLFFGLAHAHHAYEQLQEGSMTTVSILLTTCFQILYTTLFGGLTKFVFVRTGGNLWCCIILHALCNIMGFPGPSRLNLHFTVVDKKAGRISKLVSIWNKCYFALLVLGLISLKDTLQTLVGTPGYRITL
MEKK3 PB1 HTS: MEKK3-MEK5 PB1 interaction, increase or decrease. Q99759. bead-based flow cytometry, Alexa488-MEK5 binding to MEKK3; actives lie on both sides; 0 = blocked by unlabeled MEK5, 100 = vehicle. binding response (% of control), % at 10 µM. 290,000 compounds, 1.4% hits. AID 1529;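 active = binding response more than 3 SD above or below the average of its plate-row segment, actives on both sides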;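 note: Alexa488 bead fluorescence after subtracting the streptavidin-only scavenger bead signal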
MEKK2wt confirm: raises or lowers MEK5 binding to wildtype human MEKK2, retest | shares compounds with MEKK3 PB1 HTS | bead flow cytometry, Alexa488-MEK5 binding to MEKK2 WT; actives lie on both sides | binding response (% of control), % at 10 µM | 5,900 compounds, 2.4% hits; in the data active = binding response below about 16% or above about 210%; inactive = in between
MEKK2mut-MEK5: signal of MEK5 binding to mutant human MEKK2, retest. bead flow cytometry, Alexa488-MEK5 binding to MEKK2 mutant. 5,900 compounds, 2% hits. AID 1893. shares compounds with MEKK3 PB1 HTS. percent response, % at 10 µM; in the data active = percent response mostly above about 71%, no sharp cut-off; inactive = mostly below about 38%;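 note: higher means compound restores mutant binding toward wildtype level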
MEKK3-MEK5 inh: confirmation of inhibitors of MEK5 binding to human MEKK3; binding response (% of control), % at 10 µM; AID 1894; bead flow cytometry, Alexa488-MEK5 binding to MEKK3; active compounds read low; shares compounds with MEKK3 PB1 HTS; 5,900 compounds, 1.8% hits;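 active = binding response below 72% of control, or above a set upper limit, though filed actives all read lower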;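 note: lower values mean stronger disruption of MEK5 binding to MEKK3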
Numbers stand for hits; - = inactive; . = not tested or not shown; + = active, no number; [ ] = dose if it differs, or a comment.

SMILES	MEKK2 mut-MEK5	MEKK2 WT-MEK5	UBC13 polyUb	Rce1 inh	MEKK3 PB1 HTS	MEKK2wt confirm	MEKK2mut-MEK5	MEKK3-MEK5 inh
O=C(N/C(=C/c1cccc(Br)c1)c1nc(=S)[nH][nH]1)c1ccccc1	-	-	-	-	-	.	.	.
O=C(NC1CC2CCCC(C1)N2C(=O)Nc1ccc(F)cc1)c1ccccc1 (stereo unspecified)	-	-	-	-	-	.	.	.
COc1ccc(S(=O)(=O)N(CCC(N)=O)Cc2ccco2)cc1OC	-	-	-	-	50[inhibitor]	-	-	-
CCN(CC)S(=O)(=O)c1ccc(N2CCN(C)CC2)c(NC(=O)c2cc(=O)c3ccccc3o2)c1	-	-	-	-	-	.	.	.
CCc1nc(NCCO)c(C#N)c2c1CSC(C)(C)C2	-	-	-	-	50.0[inhibitor]	-	-	-
NC(=O)CC[C@H](NC(=O)OCc1ccccc1)C(=O)OCc1ccc(Cl)cc1	-	-	-	-	-	.	.	.
CC(=O)C1=C(C)NC(SCC(N)=O)=C(C#N)C1c1sccc1C (stereo unspecified)	-	-	-	-	76[inhibitor]	-	-	-
Cc1cc(C)c(C(=O)NC2CC(C)(C)Cc3c2cnn3-c2cccc(F)c2)[nH]1 (stereo unspecified)	-	-	-	-	-	.	.	.
CCc1cccc(C)c1N(C(=O)Cn1c(=O)[nH]c2ccccc21)C(C)COC (stereo unspecified)	24	-	-	-	-	-	-	-
CC(=O)c1ccc(N(C(=O)Cn2nnc3ccccc32)C(C(=O)NCc2ccccc2)c2ccccn2)cc1 (stereo unspecified)	-	-	-	-	-	.	.	.
CCOc1cc(CNCCc2ccc(S(N)(=O)=O)cc2)cc(Cl)c1OCc1ccccc1	36	206	-	-	-	-	-	-
O=S(=O)(NCCOc1ccc(F)cc1)c1ccc2c(c1)OCCO2	-	2.0[inhibitor]	-	-	2.0[inhibitor]	-	-	-
CCN1CCN(CC(=O)Nc2ccc(N(C)C)cc2)CC1	-	-	-	-	-	.	.	.
Cc1c(C)[n+](=O)c(-c2cccs2)c(C)n1[O-]	-	0.0[inhibitor]	-	-	1.0[inhibitor]	-	-	-
CC1CC2(C)Oc3ccccc3CC2C(C)C1CNCCCN(C)C (stereo unspecified)	-	139.0	-	-	-	-	-	-
COc1ccccc1C(=O)NNC(=O)C1CC=CCC1 (stereo unspecified)	-	38[inhibitor]	-	-	25[inhibitor]	-	-	-
O=C(Cn1cc(S(=O)(=O)Cc2ccccc2F)c2ccccc21)N1CCOCC1	-	-	-	-	-	.	.	.
COc1ccc(NC(=O)C2(S(=O)(=O)c3ccc(C)cc3)CC2)cc1	-	-	-	-	-	.	.	.
CC(=O)Nc1c(C)ccc(S(N)(=O)=O)c1C	-	-	-	-	-	.	.	.
CN(Cc1ccccn1)Cc1cn(Cc2ccccc2)nc1-c1ccc2c(c1)OCO2	-	196	-	-	-	-	-	-
Cc1ccc(C)c(NC(=O)C2CCCN(c3cnccn3)C2)c1 (stereo unspecified)	-	-	-	-	-	.	.	.
O=C(Nc1ccc(F)c(Cl)c1)Nc1csc2ccccc12	-	191	-	-	-	-	-	-
CCN1CCN(Cc2ccc(NC(=O)c3cc(NC(=O)c4nccnc4N)cc(OC)c3)cc2C(F)(F)F)CC1	-	164	-	-	123	-	-	-
COc1ccc(S(=O)(=O)N(C)c2ccc(C(=O)Nc3cccnc3)cc2)cc1	-	-	-	-	-	.	.	.
CCOC(=O)c1c(NC(=O)C2=COCCO2)sc2c1CCN(C(=O)OC)C2	.	.	-	-	.	.	.	.
SMILES	MEKK2 mut-MEK5	MEKK2 WT-MEK5	UBC13 polyUb	Rce1 inh	MEKK3 PB1 HTS	MEKK2wt confirm	MEKK2mut-MEK5	MEKK3-MEK5 inh
COc1ccc(OCC(O)CN2CCC(CN3C(=O)c4cccc5cccc(c45)C3=O)CC2)cc1 (stereo unspecified)	.	.	-	-	.	.	.	.
COc1ccc(CCN(Cc2cc3ccc(C)cc3[nH]c2=O)C(C)=O)cc1OC	-	-	-	-	135.0	-	-	-
COc1ccc(OC)c2sc(N(CCN(C)C)C(=O)/C=C/c3cccs3)nc12	-	-	-	-	-	.	.	.
CCCCN1C(=O)CCC(C(=O)O)C1c1ccccc1 (stereo unspecified)	-	-1.0[inhibitor]	-	-	0.0[inhibitor]	-	-	-
COc1ccc(CCNC(=O)c2cc3c(=O)n(C)c4ccccc4c3n2C)cc1OC	-	-	-	-	132.0	-	-	-
C[C@H](CO)N1C[C@H](C)[C@@H](CN(C)S(C)(=O)=O)Oc2c(NC(=O)Nc3ccc(C(F)(F)F)cc3)cccc2C1=O	.	.	-	.	.	.	.	.
COc1cc(O)c(C(CCN2CCOCC2)c2ccc3c(c2)OCO3)c(OC)c1 (stereo unspecified)	-	-	-	-	-	.	.	.
CCc1ccc(S(=O)(=O)N2CCN(c3ccccc3OC)CC2)cc1	-	-	-	-	-	.	.	.
O=C(CCSCc1ccc(Cl)cc1)NC1CCCC1	-	-	-	-	151	-	-	-
O=C(Cc1ccc(Cl)cc1)NC1CC1	-	-	-	-	-	.	.	.
COc1ccc(SC[C@H](CC(C)C)N2CCN(CCc3ccccc3)CCC2=O)cc1	-	137.0	-	-	-	-	-	-
CC1(C(=O)NCc2ccccn2)C=CCN1C(=O)c1ccccc1 (stereo unspecified)	-	-	-	-	50[inhibitor]	-	-	-
Cc1ccc(SC[C@H](CC(C)C)N2CCN(C)CCC2=O)cc1	-	-	-	-	-	.	.	.
Cc1ccc(C(=O)COC(=O)c2c(C)cc(=O)oc2C)cc1[N+](=O)[O-]	-	-	-	-	160	-	-	-
COc1ccc(-c2csc(N(CCCN(C)C)C(=O)c3ccccc3Cl)n2)cc1	28	138	-	-	-	-	70	-
O=C(CSc1nc2ccccc2c(=O)n1-c1ccc(OC(F)F)cc1)NCc1cccs1	-	-	-	-	138	-	-	-
Cc1ccc2c(c1)c1c3n2CCN(CC(O)CNC(C)C)C3CCC1 (stereo unspecified)	-	169.0	-	.	-	-	-	-
COC(=O)c1ccc(S(=O)(=O)N2CCCN(Cc3cccc(Br)c3F)CC2)n1C	-	53.0[inhibitor]	-	-	73.0[inhibitor]	-	-	-
C/C(CC(=O)Nc1cccc(Cl)c1Cl)=N\NC(=O)c1ccccc1C	-	4.0[inhibitor]	-	-	3.0[inhibitor]	-	-	-
O=C(/C=C/c1ccco1)NCC1COc2ccccc2O1 (stereo unspecified)	-	-	-	-	-	.	.	.
CC(C)N1CCN(Cc2ccc(Oc3ncccn3)cc2)CC1CCO (stereo unspecified)	-	-	-	+	-	.	.	.
CCCNC(=O)CSc1nc2ccccc2c(=O)n1CCC	-	-	-	-	128	-	-	-
O=[N+]([O-])CC(=Nc1ccc(F)cc1)N/N=C\c1oc(O)c2ccccc12	-	-	-	-	-	.	.	.
CCOc1cc(CNC2CCCC2)cc(Cl)c1OCc1ccc(F)cc1	-	144	-	-	-	-	-	-

Bioassay records from PubChem BioAssay.
